A selection: hits, their analogues and other compounds. The true share with any hit is near 6.7%.
Pf Dd2 growth = P. falciparum Dd2 growth inhibition. activity change, % at 10 µM. SYBR Green, 72 h; hits give low values. actives 2.3% (n = 94,000); in the data active = activity change below about -80%
C diff HTS = blocks growth of Clostridium difficile. growth activity, negative = inhibition, % at 16 µg/mL (by protocol). actives 0.25% (n = 86,000). Clostridium difficile clinical isolate growth, OD600, 24 h; hits give low values;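 active = mean growth activity at or below -80% and every replicate also at or below -80%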
Tcruzi prolif = inhibitors of T. cruzi proliferation | T. cruzi beta-gal in NIH3T3, GalScreen luminescence, 90 h | inhibition, % at 8.34 µM | actives 5.9% (n = 77,000);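 active = mean inhibition above about 93%, with at least 55% of replicates each passing it, limit read from the data, passing the limit was not always enough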
Numbers stand for hits; i = inactive; nt = no result given; ! = not confirmed by another sample.

SMILES	Pf Dd2 growth	C diff HTS	Tcruzi prolif
C[C@H]1CN([C@@H](C)CO)C(=O)c2cccc(NC(=O)Nc3ccc(F)cc3)c2O[C@H]1CN(C)Cc1ccc(C(=O)Nc2ccccc2N)cc1	i	i	nt
COc1cccc(NC(=O)N2CC(=O)N3[C@H](C2)[C@H](c2ccc(C#CCC4CCCC4)cc2)[C@@H]3CO)c1	i	i	nt
O=C1CN(S(=O)(=O)c2ccccc2)C[C@H]2[C@@H](c3ccc(C#Cc4ccccc4)cc3)[C@H](CO)N12	i	i	nt
C[C@H]1CCCCO[C@H](CN(C)S(=O)(=O)c2ccc(F)cc2)[C@@H](C)CN([C@@H](C)CO)C(=O)c2cc(NC(=O)Nc3ccc(C(F)(F)F)cc3)ccc2O1	i	nt	i
O=C(C1CC1)N1[C@H](CO)[C@@H](c2ccccc2)C12CN(CCC(F)(F)F)C2	i	i	nt
O=C(Nc1ccc(F)cc1)Nc1ccc2c(c1)[C@H]1C[C@H](CC(=O)N3CCCCC3)O[C@H](CO)[C@H]1O2	i	i	i
O=C(Nc1ccccc1F)N1CCCCN2[C@H](CO)[C@H](c3ccc(C#Cc4ccccc4)cc3)[C@@H]2C1	-89.0	i	i
CCCN1C[C@@H](C)[C@@H](OC)CN(C)C(=O)c2cc(NC(=O)COC)ccc2OC[C@H]1C	i	i	i
C[C@@H]1CN([C@@H](C)CO)S(=O)(=O)c2ccc(C3=CCCCC3)cc2O[C@@H]1CN(C)CC1CC1	i	nt	i
C[C@@H]1CN([C@@H](C)CO)C(=O)Cc2cc(NC(=O)CCN3CCOCC3)ccc2O[C@@H]1CN(C)S(=O)(=O)c1ccc(F)cc1	i	i	i
CO[C@@H]1CN(C)C(=O)c2ccc(NC(=O)Nc3ccccc3F)cc2OC[C@@H](C)N(CCC(F)(F)F)C[C@H]1C	-85	i	i
COc1ccc2c3c(n(C)c2c1)[C@H](CO)N(C(=O)CN1CCOCC1)CC31CCN(C(=O)C2CC2)CC1	i	i	nt
O=C(NCc1ccc2c(c1)OCO2)[C@@H]1[C@@H](CO)[C@@H]2Cn3c(cccc3=O)[C@H]1N2Cc1cccnc1	nt	nt	i
C[C@@H]1CCCCO[C@@H](CN(C)S(=O)(=O)c2ccc(F)cc2)[C@@H](C)CN([C@H](C)CO)C(=O)c2cc(NC(=O)C3CCCCC3)ccc2O1	i	i	i
C[C@H](CO)N1C[C@H](C)[C@@H](CN(C)Cc2ccc(Oc3ccccc3)cc2)Oc2ccc(NC(=O)Nc3ccc(F)cc3)cc2CC1=O	-82	i	i
C[C@@H]1CCCCO[C@H](CN(C)C(=O)Nc2ccc(F)cc2)[C@H](C)CN([C@@H](C)CO)C(=O)c2cc(NS(=O)(=O)c3ccccc3)ccc2O1	-91	i	i
C[C@@H]1CN([C@H](C)CO)C(=O)c2cc(NS(=O)(=O)c3ccc(Cl)cc3)ccc2O[C@@H](C)CCCCO[C@H]1CN(C)S(=O)(=O)c1cccs1	i	i	i
COc1cccc(CN2C[C@@H]3N[C@H](C2)C3c2ccc(-c3ccccc3OC)cc2)c1 (stereo partly drawn)	i	-97!	nt
COc1ccc(S(=O)(=O)Nc2ccc3c(c2)C(=O)N([C@@H](C)CO)C[C@@H](C)[C@H](CN(C)C)OCCCC[C@@H](C)O3)cc1	i	i	i
C[C@@H]1CN([C@@H](C)CO)C(=O)c2cccc(NC(=O)CCCCCC(=O)Nc3ccccc3N)c2O[C@H]1CN(C)Cc1ccc(Cl)c(Cl)c1	-87	i	nt
CN1CCN(C(=O)C[C@H]2C=C[C@H](NC(=O)c3ccc4c(c3)OCO4)[C@H](CO)O2)CC1	i	i	i
CCC(=O)N[C@@H]1CC[C@H](CCNS(=O)(=O)c2ccc(Cl)cc2)O[C@@H]1CO	i	i	nt
O=C(C1CC1)N1CCCCN2[C@H](CO)[C@H](c3ccc(C#CC4CC4)cc3)[C@@H]2C1	i	i	i
CO[C@@H]1CN(C)C(=O)c2ccc(NC(=O)Nc3ccccc3Cl)cc2OC[C@@H](C)N(C)C[C@H]1C	-87	nt	i
C[C@@H]1CN([C@@H](C)CO)C(=O)c2cc(NC(=O)Nc3ccc(C(F)(F)F)cc3)ccc2O[C@H]1CN(C)CC1CCCCC1	-86	i	i
SMILES	Pf Dd2 growth	C diff HTS	Tcruzi prolif
C[C@@H]1CN([C@@H](C)CO)C(=O)c2cc(NC(=O)c3ccccc3)ccc2O[C@@H](C)CCCCO[C@@H]1CN(C)S(=O)(=O)c1ccc(Cl)cc1	-86	i	i
C[C@H](C(=O)N(C)C[C@H]1OCc2ccccc2-c2c(n(C)c3ccccc23)C(=O)N([C@@H](C)CO)C[C@H]1C)c1ccccc1	i	i	nt
O=C(C[C@H]1CC[C@@H]2[C@H](COC[C@@H](O)CN2Cc2cc(F)ccc2F)O1)N[C@@H]1CCN(Cc2ccccc2)C1	i	i	i
C[C@@H]1CN([C@H](C)CO)C(=O)c2cc(NC(=O)NC3CCCCC3)ccc2O[C@@H](C)CCCCO[C@H]1CN(C)Cc1ccc(C(F)(F)F)cc1	-93.7	i	i
C[C@@H]1CN([C@@H](C)CO)C(=O)c2cccc(NC(=O)c3nc4ccccc4s3)c2O[C@@H]1CN(C)C(=O)Nc1cccc2ccccc12	-88	nt	i
O=C(C[C@@H]1CC[C@H]2[C@@H](COC[C@@H](O)CN2Cc2cc(F)ccc2F)O1)N[C@H]1CCN(Cc2ccccc2)C1	i	i	i
C[C@H]1CCCCO[C@@H](CN(C)CC2CCCCC2)[C@@H](C)CN([C@@H](C)CO)C(=O)c2cc(NC(=O)Nc3cccc4ccccc34)ccc2O1	-83	i	i
COc1ccccc1-c1ccc(C2[C@@H]3CN(Cc4cccc(F)c4)C[C@H]2N3)cc1 (stereo partly drawn)	i	-90!	nt
COc1ccc(S(=O)(=O)Nc2ccc3c(c2)CC(=O)N([C@@H](C)CO)C[C@@H](C)[C@@H](CN(C)Cc2ccccc2)O3)cc1	i	i	i
C[C@@H]1CN([C@@H](C)CO)C(=O)c2cccc(NC(=O)c3nc4ccccc4s3)c2O[C@H]1CN(C)C(=O)Nc1ccc2c(c1)OCO2	-90	nt	i
C[C@@H]1CN([C@@H](C)CO)C(=O)c2cccc(NS(=O)(=O)c3ccccc3)c2O[C@H]1CN(C)Cc1ccc(Oc2ccccc2)cc1	-83	i	i
O=C(NCC[C@@H]1CC[C@@H](NS(=O)(=O)c2ccccc2)[C@@H](CO)O1)c1ccc2c(c1)OCO2	i	i	i
COCC(=O)N(C)C[C@H]1Oc2ncc(C#C[C@H](C)O)cc2C(=O)N([C@@H](C)CO)C[C@@H]1C	nt	i	i
O=C(C[C@H]1C=C[C@H](NS(=O)(=O)c2ccccc2)[C@H](CO)O1)N1CCN(c2ccccc2)CC1	i	i	nt
CCNC(=O)C[C@@H]1CC[C@H]2[C@@H](COC[C@@H](O)CN2C(=O)Nc2ccc(Cl)c(Cl)c2)O1	i	nt	i
C[C@@H]1CCCCO[C@@H](CN(C)S(=O)(=O)c2ccccc2)[C@@H](C)CN([C@@H](C)CO)C(=O)c2cc(NS(=O)(=O)c3ccc(F)cc3)ccc2O1	i	i	i
O=C(C[C@@H]1C[C@@H]2c3cc(NC(=O)C4CCOCC4)ccc3O[C@@H]2[C@@H](CO)O1)NCc1ccc(Oc2ccccc2)cc1	i	nt	i
C[C@@H]1CN([C@@H](C)CO)S(=O)(=O)c2ccc(-c3ccccc3)cc2O[C@H]1CN(C)C(=O)C1CCC1	i	nt	i
COc1cccc(NC(=O)N[C@H]2C=C[C@H](CC(=O)N3CCCCC3)O[C@H]2CO)c1	i	i	i
C/C=C/c1cnc2c(c1)C(=O)N([C@H](C)CO)C[C@@H](C)[C@H](CN(C)C(=O)C1CC1)O2	i	i	i
C[C@H](CO)N1C[C@H](C)[C@H](CN(C)C(=O)NC2CCCCC2)OCCCC[C@H](C)Oc2ccc(NC(=O)Nc3ccc(C(F)(F)F)cc3)cc2C1=O	i	i	i
